# Source: PubChem BioAssay
# Shown are actives, neighbours in structure and some others; about 3.1% of the full set was active somewhere.
# SKOV3 invasion: ovarian cancer metastasis inhibition, 3D TME model. SKOV3ip1-GFP adhesion/invasion on 3D omental model, fluorescence. Potency, µM (series often up to 45.8 µM), for the others: at the top dose activity change, negative = inhibition, usual class: inhibitors. actives 0.1% (n = 46,000). AID 1963576;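 note: potency is the fitted concentration of half-maximal effect; plate controls were DMSO wells for no effect and tomatine positive control wells for full effect; nearly all actives have a fitted effect of over 65% in size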
#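 Adhesion/invasion was scored as fixed GFP-labeled SKOV3ip1 cell counts (488/509 nm), normalized to DMSO and tomatine controls. Cancer cells in serum-free medium, with four compound doses (0.36-46 umol/L), sat 2 hr at RT then 16 hr at 37 C on a 48 hr fibroblast/mesothelial/ECM culture.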
# p53null 32C kill: p53 null cell cytotoxicity, permissive temperature; H1299-neo p53 null cells, ATP luminescence, 24 h, 32C; AID 903; Potency, µM (titrated, usually from 46.1 µM), without a hit: top-dose activity change, negative = cytotoxicity, hits mostly cytotoxic; actives 0.62% (n = 55,000);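 note: potency is the fitted concentration of half-maximal effect; 0% = DMSO only and -100% = full killing by 100 µM tamoxifen; nearly all actives have a fitted effect of over 55% in size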
#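 H1299-neo (p53-null) cells, 600/well, were pre-incubated overnight at 37C, then exposed to compounds at up to 46 uM for 24 hr at 32C. Viability was measured as ATP content by luminescence, and AC50 values came from Hill fits.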
# p53null 39C tox: selectivity test: cytotoxicity in p53 null cells, nonpermissive temperature | actives 0.97% (n = 55,000) | H1299 p53-null (neo) cells, 39C, ATPlite viability, 24 h | Potency, µM (doses to about 46.1 µM), without a hit: at the top dose activity, negative = cell killing, actives largely listed as cytotoxic;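 note: potency is the fitted concentration of half-maximal effect; 0% = DMSO only and -100% = full killing by 100 µM tamoxifen; nearly all actives have a fitted effect of over 50% in size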
#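 Temperature-shift cytotoxicity format: compound titrations on p53-null or A138V-expressing H1299 cells held 24 hr at 39C, cell ATP then measured, AC50 from Hill model.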
# pS6 MEF inh: mTORC1 pathway inhibition measured by phospho-rpS6; actives 0.78% (n = 44,000); Tsc2-/- p53-/- MEF, phospho-rpS6 immunofluorescence/PI, 24 h; Potency, µM (top dose mostly 38.3 µM), without a hit: top-dose activity change, negative = inhibition, actives largely listed as inhibitors;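 note: potency is the fitted concentration of half-maximal effect; plate controls were DMSO for no effect and rapamycin for full effect; nearly all actives have a fitted effect of over 50% in size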
#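 Immunofluorescence of rpS6 phosphorylation in Tsc2-/-, p53-/- MEFs after 24 h compound exposure, normalized to propidium iodide signal. Activity is expressed as % positive cells, thresholded with 7.5 nM rapamycin.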
# S16 F2sN tox: S16 Schwann cell cytotoxicity; actives 0.48% (n = 43,000); Potency, µM (top dose mostly 57.5 µM), inactives show top-dose activity change, negative = cytotoxicity, most hits filed as cytotoxic; S16 Pmp22-F2sN Schwann cells viability, CellTiter-Glo, 24 h; note: potency is the fitted concentration of half-maximal effect; % is set by controls: 0 for no effect and ±100 for the full control effect; nearly all actives have a fitted effect of over 65% in size
#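 Luminescence from CellTiter-Glo, read by CCD camera after a 15 min room-temperature incubation, served as the viability signal. Reporter Schwann cells (S16 Pmp22-F2sN) had been treated with pin-transferred compounds for 24 h at 37C.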
# PMP22 txn prim: PMP22 gene transcription modulation. S16 Pmp22-F2sN Schwann cells (luciferase reporters placed in the Pmp22 gene), FLuc/NLuc coincidence luminescence, 24 h. Potency, µM (titrated, usually from 57.5 µM), for inactives: at the top dose activity change, negative = inhibition, hits mostly inhibitors. actives 2% (n = 43,000); active = clear falling dose curves in both reporters; inconclusive = both reporters move, but less clearly or upward; inactive = either reporter flat; the % is the NLuc reporter signal; note: potency is the fitted concentration of half-maximal effect; % is set by controls: 0 for no effect and ±100 for the full control effect
#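 Rat S16 Pmp22-F2sN cells, 500-1,000/well in phenol red-free DMEM + 10% FBS, compound-treated 24 h (37C, 5% CO2). Luminescence: FLuc read, Stop&Glo added, NLuc read.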
# NLuc saturating: counter-screen for PMP22 expression modulators: NanoLuc inhibition, saturating substrate; shares compounds with PMP22 txn prim; Secreted NLuc enzyme (filtered S16 cell medium), Nano-Glo luminescence; Potency, µM (highest dose often 57.5 µM), inactives show top-dose activity change, negative = inhibition, actives largely listed as inhibitors; actives 4% (n = 690); note: potency is the fitted concentration of half-maximal effect; % is set by controls: 0 for no effect and ±100 for the full control effect
# NLuc Km ctr: inhibits NanoLuc under Km conditions, PMP22 counter-screen | shares compounds with PMP22 txn prim | secreted NLuc enzyme, coelenterazine luminescence, Km conditions | Potency, µM (top dose mostly 57.5 µM), inactives show at the top dose activity change, negative = inhibition, hits mostly inhibitors | actives 5% (n = 690); note: potency is the fitted concentration of half-maximal effect; % is set by controls: 0 for no effect and ±100 for the full control effect
# FLuc ctr PMP22: firefly luciferase enzyme inhibition artifact for PMP22 screen | 690 tested, under 10 active | shares compounds with PMP22 txn prim | purified P. pyralis FLuc, luminescence, 10 min | Potency, µM (top dose mostly 57.5 µM), without a hit: top-dose activity, negative = inhibition, actives largely listed as inhibitors; note: % of control where 0% means no effect
# Target sequence (P08659 whole entry, looked up): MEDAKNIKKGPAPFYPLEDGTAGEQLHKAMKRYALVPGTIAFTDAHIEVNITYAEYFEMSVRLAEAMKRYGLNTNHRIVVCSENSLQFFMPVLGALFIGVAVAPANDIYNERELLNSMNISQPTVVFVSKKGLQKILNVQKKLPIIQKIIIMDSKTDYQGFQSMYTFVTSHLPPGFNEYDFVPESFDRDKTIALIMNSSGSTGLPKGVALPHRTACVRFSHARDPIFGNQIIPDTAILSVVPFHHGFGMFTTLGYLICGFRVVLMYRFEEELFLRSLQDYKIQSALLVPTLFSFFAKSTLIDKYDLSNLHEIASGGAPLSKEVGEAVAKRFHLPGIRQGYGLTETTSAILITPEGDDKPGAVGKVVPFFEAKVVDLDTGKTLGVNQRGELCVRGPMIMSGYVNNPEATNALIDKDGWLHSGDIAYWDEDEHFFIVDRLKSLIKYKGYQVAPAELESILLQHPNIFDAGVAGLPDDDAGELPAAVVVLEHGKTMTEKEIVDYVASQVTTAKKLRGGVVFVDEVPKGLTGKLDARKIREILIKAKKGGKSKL
# S16 F2sN tox cnf: S16 Schwann cell cytotoxicity, confirmatory. S16 Schwann cells viability, CellTiter-Glo ATP luminescence, 24 h. actives 7% (n = 690). Potency, µM (series often up to 57.5 µM), inactives show at the top dose activity change, negative = viability loss, most hits filed as cytotoxic. shares compounds with PMP22 txn prim. AID 1508641; note: potency is the fitted concentration of half-maximal effect; % is set by controls: 0 for no effect and ±100 for the full control effect
# PMP22 txn cnf: confirmation of modulators of PMP22 gene transcription in S16 cells; shares compounds with PMP22 txn prim; S16 Schwann cells Pmp22-F2sN, dual luciferase, 24 h; Potency, µM (doses to about 57.5 µM), inactives show at the top dose activity change, negative = inhibition, hits mostly inhibitors; actives 22% (n = 690); AID 1508646; active = clear falling dose curves in both reporters; inconclusive = both reporters move, but less clearly or upward; inactive = either reporter flat; the % is the FLuc reporter signal; note: potency is the fitted concentration of half-maximal effect
# PMP22 HiBiT cnf: confirmation of modulators of rat PMP22 protein expression; shares compounds with PMP22 txn prim; S16 Schwann cells Pmp22-HiBiT, luminescence, 48 h; Potency, µM (titrated, usually from 27.9 µM), for the others: at the top dose activity change, negative = inhibition, actives largely listed as inhibitors; 95 tested, under 10 active; AID 1508647
# Active calls of the source: *; i = inactive; ? = inconclusive; · = no result given. Unless noted, calls come from the whole dose curve; as a rule, active = well fitted curve in the direction sought with a large enough effect; inconclusive = small, poorly fitted or top-dose-only effect, or another doubt; inactive = no such curve, though single readings can be large; an effect the other way counts as inactive or inconclusive.
SMILES,SKOV3 invasion,p53null 32C kill,p53null 39C tox,pS6 MEF inh,S16 F2sN tox,PMP22 txn prim,NLuc saturating,NLuc Km ctr,FLuc ctr PMP22,S16 F2sN tox cnf,PMP22 txn cnf,others
Cc1ccc(C)c(Nc2nn3c(=O)c4ccc(C(=O)NC5CCCCC5)cc4nc3s2)c1,-2%,-4%,12%,-2%,-19%,-21%,·,·,·,·,·,
Cc1ccccc1C(=O)Nc1ccccc1OCc1cc(=O)n2ccccc2n1,4%,-3%,1%,3%,8%,-16%,·,·,·,·,·,
COc1ccc(NC(=O)c2ccc3c(=O)n4nc(Nc5ccccc5C)sc4nc3c2)cc1,3%,-9%,16%,-3%,11%,?,·,·,·,·,·,
O=C(NCCc1ccccc1Cl)C1CCN(c2nc3ccccc3nc2C(F)(F)F)CC1,-30%,-3%,2%,0%,?,9.5µM*,-1%,9%,4%,21%,-26%,
CC[C@H]1OC(=O)[C@H](C)[C@@H](O[C@H]2C[C@@](C)(OC)[C@@H](O)[C@H](C)O2)[C@H](C)[C@@H](O[C@@H]2O[C@H](C)C[C@H](N(C)C)[C@@H]2O)[C@](C)(O)C[C@@H](C)CN(C)[C@H](C)[C@@H](O)[C@]1(C)O,0%,·,·,·,·,·,·,·,·,·,·,
COc1ccc(NC(=O)CCNS(=O)(=O)c2ccc3c(c2)CCN3C(=O)C2CC2)cc1Cl,-25%,6%,8%,-24%,-25%,14µM*,?,?,-5%,-7%,-38%,
CCOC(=O)c1ccc(N2C(=O)c3n[nH]c(-c4cccs4)c3C2c2ccc(O)c(OC)c2)cc1 (stereo not given),i,17%,42%,?,?,16µM*,?,?,-9%,-19%,?,
O=C(CSc1nc2c([nH]c3ccccc32)c(=O)n1-c1cccc(Cl)c1)c1ccccc1,i,3%,-4%,-4%,5%,14µM*,-2%,1%,-3%,-15%,12µM*,PMP22 HiBiT cnf=?
Cc1ccc(NC(=O)c2ccc3oc(=O)c(S(=O)(=O)c4ccccc4)cc3c2)cc1C,i,-4%,1%,2%,?,4%,·,·,·,·,·,
Cc1[nH]c2ccccc2c1C1(O)C(=O)N(Cc2ccccc2)c2ccc(Cl)cc21 (stereo not given),-16%,28%,?,?,10%,16µM*,-14%,?,4%,?,?,
